Measurements reported in the supplement of paper PMC6555819.

What was measured:
Experiment in all cases: PBM binding z-score (relative to random genomic background probes); higher = stronger binding; sequences stand for … in GC…GCGATTGACAGCGTAGAATGAAGG
[1] = tested on: PPARg:RXRa DBDmut IVT, anti-RXR (DBD mutation: RXRa K156A/R161A, NR concentration 270 nM, RXRa partner concentration 90 nM)
Procedure, shortened: (§1)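 On custom Agilent 4×180K arrays, double-stranded probes with 34-nt variable regions carried direct-repeat seeds, single-nucleotide variants, half-site ablations or random human genomic background. Ligand-free nuclear receptor dimers were applied for 1 h, and binding was read with antibodies against each partner (one per run). Binding z-scores come from regression-normalized fluorescence, with the random background probes as reference.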

[2] = tested on: PPARg:RXRa IVT, anti-PPARg (NR concentration 270 nM, RXRa partner concentration 90 nM)
Procedure, shortened: as §1

[3] = tested on: PPARg DBDmut:RXRa IVT, anti-PPARg (DBD mutation: PPARg1 K132A/R137A, NR concentration 270 nM, RXRa partner concentration 90 nM)
Procedure, shortened: as §1

[4] = tested on: PPARg DBDmut IVT, anti-PPARg (DBD mutation: PPARg1 K132A/R137A, NR concentration 270 nM)
Procedure, shortened: as §1

[5] = tested on: PPARg homodimer (NR concentration 180 nM)
Procedure, shortened: as §1

[6] = tested on: PXR:RXRa (NR concentration 270 nM, RXRa partner concentration 90 nM)
Procedure, shortened: as §1

[7] = tested on: PXR homodimer (NR concentration 270 nM)
Procedure, shortened: as §1

[8] = tested on: RARa:RXR (NR concentration 270 nM, RXRa partner concentration 90 nM)
Procedure, shortened: as §1

[9] = tested on: RARa homodimer (NR concentration 270 nM)
Procedure, shortened: as §1

[10] = tested on: RARb:RXRa (NR concentration 270 nM, RXRa partner concentration 90 nM)
Procedure, shortened: as §1

Sequence	PBM binding z-score [1]	PBM binding z-score [2]	PBM binding z-score [3]	PBM binding z-score [4]	PBM binding z-score [5]	PBM binding z-score [6]	PBM binding z-score [7]	PBM binding z-score [8]	PBM binding z-score [9]	PBM binding z-score [10]
CGTCCAAGGTCATAGGAGGTCAGTGCAGACAGAT	3.55	4.57	0.589	1.49	4.86	6.81	4.62	6.21	2.75	5.33
TGAATGAGGTTGTAAGATCAGGGAACGTTGCAAA	-0.831	-0.0172	0.744	-0.354	-0.324	-0.125	-0.318	0.203	-0.183	0.0234
GCATATAGGTAATACAAGGTGAATGTCCGATTGT	4.28	3.39	1.78	0.61	0.903	0.286	0.012	0.602	0.84	0.305
TAGCGTAGGTCATTCAGGGGCCAGTATAGAAAGC	0.864	1.61	0.591	0.134	2.48	3.08	0.138	4.5	0.404	3.99
AGTCAAAGTGCAGGACGAGGTAACGTAAAGCACG	-0.506	0.274	-0.356	-0.388	-0.0962	-0.156	-0.256	0.784	-0.657	1.15
TGAATGAGGTTAAAGATCAGGGATCGTGGCGTCG	2.1	3.36	0.927	0.328	2.57	1.75	-0.845	3.09	-0.37	1.85
ACAGACAGGTGATGAAGGTAACTAAGGCTATCAT	-0.224	0.73	0.827	-0.211	0.053	0.0666	0.104	0.191	0.0422	0.371
TCGAGTAGGTTAGGGGCATTCATAATGGCGTCGA	2.14	1.72	-0.476	-0.145	0.584	0.584	0.233	0.705	0.173	1.07
CTACAAAGGTGAACAAGGTCGTTGATTACTATTC	3.31	3.77	0.982	0.418	1.57	3.89	2.18	3.61	0.686	3.63
GCGATTAGTTGAAAGGGCAACCGAATGATTCTCG	0.242	0.29	-0.291	-0.4	0.619	0.575	0.0647	1.43	-0.197	1.87
ACTATTAGTTTACTTAGGGCAACCGATACGACGC	0.826	0.924	0.857	1.39	0.166	0.669	1.14	0.64	0.904	1.04
TCAGACAGGTAAAGGTAACTCAGGTACGCAGTCG	2.37	0.745	0.618	0.192	0.82	0.892	0.37	1.35	0.782	0.904
TCTCGTAGATCAAAGGTTAAGAAAGCCGAAGCCT	1.73	1.46	-0.063	-0.642	0.726	1.89	-0.203	2.71	0.027	1.69
GCTTACTGGTCAAAGGTTATAGCATGAATAGAAT	1.14	3.37	1.09	1.11	0.856	3.18	0.438	4.53	0.553	2.54
CAAACTAGGTCACAGAGGTCAGAGTCCGTGCGTA	8.64	9.29	2.49	1.4	4.05	5.59	7.79	5.97	1.84	5.11
ACTATTAGTTGACTTAGGGCACCCGATACGACGC	0.28	0.339	1.12	1.59	0.282	-0.159	0.392	0.226	1.18	0.663
TCTCCGAGGACACGAAAGGTCAGAGCTCGACATC	1.67	1.97	0.778	0.343	2.54	4.22	0.558	4.27	0.52	4.47
GCTAGTTGGTCAGTAAAAGATCACACACCGGTCG	0.304	0.185	-0.527	0.421	0.2	-0.208	-0.161	0.0692	0.555	0.45
ATATGTAGCTTACATCCGGGTCATTCAGGCTATG	0.48	1.48	1.08	0.976	0.783	2.42	1.38	2.54	0.0612	1.31
CAAACTAGGTCAGGAGGTCAAAGTCCGCTTCCCG	7.85	8.07	2.42	1.18	6	5.16	2.29	6.31	1.8	4.92
CGTCCAAGGTCAAAGGTCAGTGCAGAGATGACGG	3.55	5.49	1.33	1.29	4.31	7.08	2.79	9.23	3.59	5.77
ATCGAAAGGTCGACGAGGTGGGTATACACCGTTT	0.15	1.75	0.733	1.26	1.34	2.6	0.341	2.98	-0.0132	3.68
TTACCAAGGTGACGGTCGTTGATCCCTCTGTAGA	2.39	3.64	0.228	-0.126	0.25	0.252	-0.877	0.759	-0.412	1.82
